Screening results from PubChem BioAssay.
In the library only some 3.4% were active in any assay of this set; here they are far more common.
Cardio protect: protects H9c2 cardiomyocytes from peroxide injury | H2O2 injury protection, ATPLite, 2 h | protection from H2O2 cell death, % at 20 µM | actives 0.63% (n = 360,000);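 active means compounds giving at least 50% protection of heart cells from peroxide-induced death in the single-dose screen, raw or plate-pattern-corrected value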
SMARCA2 activ: increases SMARCA2 function in MMTV reporter cells; MG213 cells, MMTV-luciferase reporter, dexamethasone, overnight; activation, % at 9.1 µM; actives 1% (n = 370,000); AID 652017; in the data active means activation above about 7.8%
GAA850 FXN act: activators of GAA850 frataxin (FXN) promoter; HEK293 lucGAA850 FXN promoter luciferase reporter, 24 h; percent of 10 µM SAHA response; activation, % at 6 µM; actives 0.56% (n = 360,000); AID 540364;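 active means activation above the average of all compounds screened plus 3 SD, cutoff fixed separately per campaign, cut at about 7.5% in these data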
NR2F2 inh: blocks human COUP-TFII nuclear receptor. P24468. HEK293T NGFI-A luciferase reporter, luminescence. inhibition, % at 8.6 µM. actives 0.7% (n = 370,000). AID 686940;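 active means inhibition above a per-plate cutoff, mean inhibition of test wells between control levels plus 3 SD, cut at about 38% in these data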;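 further: cells cotransfected with COUP-TFII expression vector driving the NGFI-A reporter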
Target sequence (P24468 whole entry, looked up): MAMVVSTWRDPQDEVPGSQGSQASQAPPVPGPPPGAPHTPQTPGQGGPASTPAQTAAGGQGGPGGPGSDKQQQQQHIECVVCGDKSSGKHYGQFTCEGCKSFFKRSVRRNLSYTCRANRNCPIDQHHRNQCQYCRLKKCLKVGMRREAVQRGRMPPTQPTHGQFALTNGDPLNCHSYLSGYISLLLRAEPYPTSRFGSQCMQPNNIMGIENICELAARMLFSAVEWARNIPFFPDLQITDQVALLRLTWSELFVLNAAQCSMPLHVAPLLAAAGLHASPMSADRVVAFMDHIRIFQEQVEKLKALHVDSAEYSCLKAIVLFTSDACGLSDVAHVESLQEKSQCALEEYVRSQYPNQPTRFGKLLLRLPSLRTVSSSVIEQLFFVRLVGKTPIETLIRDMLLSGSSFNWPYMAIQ
Gli-Sufu antag: antagonists of Gli-Sufu signaling. actives 0.74% (n = 340,000). inhibition, % at 5 µM. Sufu-KO-LIGHT fibroblasts, Gli luciferase reporter luminescence. AID 588413;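 active means inhibition above about 55%, limit read from the data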
GalR3 antag: human GalR3 antagonism. AID 651719. inhibition, % at 3 µM. actives 0.44% (n = 360,000). HEK293 GalR3-CNG cAMP membrane potential fluorescence; galR3 body fused to GalR1 C-terminus;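 active means inhibition above the screen-wide average plus 3 SD, cut at about 13% in these data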;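 further: forskolin and galanin both at EC90 stimulate the cells; cAMP rise reported by CNG channel membrane potential dye signal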
GalR3 antag conf: confirmation of human galanin receptor 3 antagonists; shares compounds with GalR3 antag; HEK293 GalR3 CNG cAMP biosensor, membrane potential fluorescence; galR3 fused to GalR1 carboxy tail; challenged with forskolin and galanin at EC90; inhibition, % at 3 µM; actives 59% (n = 1,600);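 active means inhibition above the primary screen's cutoff, the mean inhibition of all screened compounds plus 3 SD, cut at about 13% in these data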
CNG parental: parental cell agonism counter-screen for GalR3 antagonists; shares compounds with GalR3 antag; HEK293-CNG parental cells, cAMP membrane potential fluorescence; normalised: DMSO wells 0%, forskolin wells 100%; activation, % at 3 µM; actives 10% (n = 1,600); in the data active means activation above about 1.3%
Hits are given with their value; . = inactive; / = no result shown; ! = repeats disagree.

SMILES | Cardio protect | SMARCA2 activ | GAA850 FXN act | NR2F2 inh | Gli-Sufu antag | GalR3 antag | GalR3 antag conf | CNG parental
CC(C)=CCc1c2c(c3occ(-c4ccc(O)cc4)c(=O)c3c1O)C=CC(C)(C)O2 | . | . | . | . | . | 20 | 24 | .
Cc1ccc(C(=O)NCc2ccc3c(c2)OCO3)cc1Cl | . | . | . | . | . | . | / | /
CN(c1ccccc1C(=O)Nc1ccccc1-c1ccccc1)S(C)(=O)=O | . | . | . | . | . | . | / | /
Clc1cccc(CN2CCN(c3ncc(Cc4ccccc4)cn3)CC2)c1Cl | / | . | / | . | / | 55.0 | 105.6 | .
CCCn1c(=O)c(C(=O)OCC)c(O)c2cc(Br)ccc21 | . | . | . | . | . | . | / | /
COc1ccc(NC(=O)C2Cc3c(-c4ccc(NC(C)=O)cc4)ccnc3O2)cc1OC (centres undefined) | . | . | . | . | / | . | / | /
CC(=O)Nc1cccc(OCCCNC(=O)c2ccc(C(C)(C)C)cc2)c1 | . | . | . | . | . | . | / | /
CC(C)(C)CN1CCNC(=O)C1CC(=O)NCCc1ccccc1F (centres undefined) | . | . | . | . | . | . | / | /
Cc1ccccc1NC(=O)c1cc(S(=O)(=O)N2CCOCC2)ccc1F | . | . | . | . | . | 13.7 | . | .
Cc1ccc(S(=O)(=O)N2CCOCC2)cc1C(=O)N1CCN(S(=O)(=O)c2cccs2)CC1 | . | . | . | . | . | 13.1 | . | .
COc1ccc(-c2nc(SCC(=O)NC3CCCCC3)n[nH]2)cc1 | . | . | . | . | . | . | / | /
CCn1ncc(C2=NOC(C(=O)NCc3ccccc3)C2)c1C (centres undefined) | . | . | . | . | . | 16.0 | 24.8 | .
Cc1cc(C)c(C#N)c(SCc2[nH]nc3c2C(c2ccc(F)cc2)C(C#N)=C(N)O3)n1 (centres undefined) | . | . | . | . | . | 18 | 39 | 4.4
O=C(N/N=C(\c1ccccc1)c1cccnc1)c1cccc(F)c1 | . | . | . | . | 94.2 | 42.3 | 38.0 | .
CCc1onc(C)c1C(=O)Nc1ccc2c(c1)OCO2 | . | . | . | . | . | / | . | .
N#CC(C#N)C(c1ccsc1)c1c(-c2ccccc2)[nH][nH]c1=O (centres undefined) | . | . | . | . | . | 14.2 | 16.9 | 2.8
C[C@H]1C[C@H]2[C@@H]3CCC4=CC(=O)C=C[C@]4(C)[C@@]3(F)[C@@H](O)C[C@]2(C)[C@@]1(O)C(=O)CO | . | . | . | . | . | 27.7 | 43.7 | 3.9
CC(=O)Nc1ccc(S(=O)(=O)Oc2cccc(N3C(=O)C4CC=CCC4C3=O)c2)cc1 (centres undefined) | . | . | . | . | . | . | / | /
CCOC(=O)C1(C)CCCN(C(=O)c2ccc(C)c(F)c2)C1 (centres undefined) | . | . | . | . | / | . | / | /
CCOCCCNC(=O)c1ccccc1OC1CCN(S(C)(=O)=O)CC1 | . | . | . | . | . | . | / | /
CCc1ccc(OCC(=O)Nc2ccc(-c3cc4ccccc4oc3=O)c(OC)c2)cc1 | . | . | . | . | . | 26.0 | 66.3 | .
Cc1cccc(CNc2ncnc3ccc(-c4ccoc4)cc23)c1 | . | . | . | . | . | . | / | /
CCOC(=O)N1CCN(Cc2ccccc2Cl)CC1 | . | . | . | . | . | . | / | /
CCCN(CC(=O)Nc1ccccc1C)C(=O)c1ccc2ccccc2n1 | . | . | . | . | . | . | / | /
COc1ccccc1N1CCN(C2CCCN(C(=O)c3ccsc3)C2)CC1 (centres undefined) | . | . | . | . | . | . | / | /
SMILES | Cardio protect | SMARCA2 activ | GAA850 FXN act | NR2F2 inh | Gli-Sufu antag | GalR3 antag | GalR3 antag conf | CNG parental
C[C@H]1[C@H](N)CC[C@@]23CCCN2C(=O)CCC[C@@H]13 | / | / | / | . | / | / | / | /
CCc1cc(-c2nc(N)ncc2-c2csc(C)n2)c(O)cc1OC | . | . | . | . | . | . | / | /
COc1ccc(-c2cc(C(=O)NC3CCCC3)c3ccccc3n2)cc1OC | . | . | . | . | . | . | / | /
O=C(Nc1ccccc1)c1nn(-c2cccc(C(F)(F)F)c2)ccc1=O | . | . | . | . | . | 45.2 | 50.3 | .
O=C(N/N=C/c1cc(Cl)ccc1O)c1cccnc1 | . | . | . | . | . | . | / | /
Oc1ccc(C[C@H]2CNC(=S)N2CC2CCCN2C[C@H](Cc2ccc(O)cc2)N2C[C@H](Cc3ccc(O)cc3)N(CC3CCCCC3)C2=S)cc1 (some centres undefined) | . | . | . | . | . | . | / | /
Cc1cccc(NC2=C(Cl)C(=O)OC2OC(C)C)c1 (centres undefined) | . | . | . | . | . | 14.2 | . | .
O=C(Nc1cccc(S(=O)(=O)N2CCOCC2)c1)c1cccc(S(=O)(=O)N2CCCCC2)c1 | . | . | . | . | . | . | / | /
CCCCN(Cc1cccs1)S(=O)(=O)c1ccc(-c2ccc(=O)[nH]n2)s1 | . | . | . | . | . | 21.8 | 24.1 | .
CCCn1ccnc1SC(C)C(=O)Nc1c(C)n(C)n(-c2ccccc2)c1=O (centres undefined) | . | . | . | . | . | . | / | /
COc1cc(-c2cnc3c(NC=O)cc(-c4ccccc4Cl)cn23)cc(OC)c1OC | . | . | . | . | / | 19.2 | 26.0 | 1.6
CC(C)Oc1ccc(F)cc1-c1cc(C(=O)NCc2cccs2)[nH]n1 | . | . | . | . | / | 22.9 | . | .
Cc1ccc(Cn2nnnc2CN2CCC(NC(=O)C(C)(C)C)CC2)cc1 | . | . | . | . | . | . | / | /
COc1ccc(Nc2nc(Cl)nc(NCCO)n2)cc1 | . | . | . | . | . | 19.6 | . | .
COCCN(Cc1cccs1)S(=O)(=O)c1ccc(-c2ccc(=O)[nH]n2)s1 | . | . | . | . | . | 26.5 | 27.7 | .
Clc1ccccc1C1CC(c2ccccc2)=Nc2ccccc2N1 (centres undefined) | . | . | . | . | . | . | / | /
CS(=O)(=O)c1ccc(C(=O)OCC(=O)NC(=O)C2COc3ccccc3O2)cc1[N+](=O)[O-] (centres undefined) | . | . | . | . | . | . | / | /
CCc1nc(SCC(=O)Nc2nnc(CC)s2)c2c(=O)n(C)c(=O)n(C)c2n1 | . | . | . | . | . | . | / | /
Cc1onc(-c2ccccc2)c1C(=O)NNC(=O)c1ccccc1Br | . | . | . | . | . | . | / | /
